# PubChem BioAssay (EPA / NIEHS)
# “And” between values parts separate entries of the source, which are not always exact repeats. Equal entries are not always repeated. Inconclusive results are not listed. Where a structure was tested more than once in an assay, its records may differ in their call. The source made the active and inactive calls. Rule for the calls, unless noted: active = hit-call score of the fitted dose curve at least 0.9, where 1 is the maximum; inactive = score below 0.9.
# What was measured:
# [1] = CCTE_Mundy_HCI_hNP1_Casp3_7: CCTE's Caspase-Glo 3/7 Assay in human neuroprogenitor cells for Apoptosis, Mundy Lab (AID 2284240)
# Procedure, shortened: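 Apoptosis is scored by activated caspase-3/7 luminescence in WA09-derived neural progenitor cells, measured 26.5 h after chemical dosing. Values represent gain of signal relative to DMSO vehicle.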
# [2] = CCTE_Mundy_HCI_hNP1_CellTiter: CCTE's Cell Titer-Glo 2 Assay in human neuroprogenitor cells for Viability, Mundy Lab (AID 2284241; active = hit-call score of the fitted dose curve at least 0.9, where 1 is the maximum;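 for AC50: a hit is a drop in ATP luminescence versus DMSO meaning reduced viability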)
# Procedure, shortened: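 Human neural progenitor cells (hNP1, WA09-derived) were plated on poly-L-ornithine/laminin and grown 40 to 44 hours at 37 °C, 5% CO2 before chemical addition. Twenty-four hours later, ATP was measured by CellTiter-Glo luminescence; loss of signal versus DMSO indicates reduced viability.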
# [3] = CCTE_Mundy_HCI_Cortical_Synap_Neur_Matur_NeuronCount: CCTE's Synaptogenesis and Neurite Maturation Assay in rat cortical cells for Neuron Count, Mundy Lab (AID 2284242; active = hit-call score of the fitted dose curve at least 0.9, where 1 is the maximum;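 for AC50: hits reduce neuron count versus DMSO baseline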)
# Procedure, shortened: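 Neuron counts come from automated high-content imaging of Hoechst nuclei and MAP2/synaptophysin immunostaining at DIV 12, with loss of signal judged against DMSO. Cultures of rat cortical cells had glial growth arrested by AraC at DIV 5; chemical exposure began DIV 7.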
# [4] = read-out: Collagen III, COL3A1 (gene 1281); assay: BSK_MyoF_CollagenIII: BioMAP Diversity Plus: MyoF Assay for Collagen III Biomarker Activity (AID 2284239); details: primary human lung fibroblasts
# Protocol: BSK_MyoF is a cell-based, multiplexed-readout assay that uses lung fibroblasts, […], with measurements taken at 24 hours after chemical dosing in a microplate: 96-well plate.BSK_MyoF_CollagenIII is an assay component measured in the BSK_MyoF assay. It measures Collagen III antibody related to regulation of gene expression using ELISA technology.Data from the assay component BSK_MyoF_CollagenIII was analyzed at the endpoint, BSK_MyoF_CollagenIII, in the positive analysis fitting direction relative to DMSO as the negative control and baseline of activity. Using a type of binding reporter, gain or loss-of-signal activity can be used to understand protein changes. […]
# (§1) The levels of cell surface (or secreted, indicated by the prefix "s") biomarker endpoints were measured by ELISA. Overt cytotoxicity to cells in confluent adherent cultures (all systems other than the BT system) was assessed by measuring total protein levels using sulforhodamine B (SRB) staining in parallel cultures at the time of biomarker measurements, indicated as SRB endpoints. For proliferation assays for adherent cell types, individual cell types are cultured at sub-confluence and relative cell numbers quantified by SRB staining at time points optimized for each system (48 h: 3C and CASM3C systems; 72 h: BT and HDF3CGF systems; 96 h: SAg system). […] Plates were read after 6 h.
# [5] = read-out: Interleukin 17F (IL17F), IL17F (gene 112744); assay: BSK_BT_xIL17F: BioMAP Diversity Plus: BT Assay for Interleukin 17F (IL17F) Biomarker Activity (AID 2284243); details: primary human B cells with PBMC
# Procedure, shortened: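 Human B cells co-cultured with PBMC; secreted IL-17F quantified by LumineX xMAP 24 hours after chemical dosing. Activity fitted in the positive direction against DMSO negative control as baseline.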
# [6] = read-out: Actin alpha 1 (ACTA1), ACTA1 (gene 58); assay: BSK_MyoF_ACTA1: BioMAP Diversity Plus: MyoF Assay for Actin alpha 1 (ACTA1) Biomarker Activity (AID 2284244); details: primary human lung fibroblasts
# Procedure, shortened: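 alpha-SMA levels read by ELISA against DMSO baseline, 24 h post-dose, in primary human lung fibroblasts. Parallel cultures stained with 0.1% SRB after 10% TCA fixation (560 nm) to flag overt cytotoxicity.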
# [7] = read-out: Interleukin 2 (IL2), IL2 (gene 3558); assay: BSK_BT_xIL2: BioMAP Diversity Plus: BT Assay for Interleukin 2 (IL2) Biomarker Activity (AID 2284245); details: primary human B cells with PBMC
# Protocol: BSK_BT is a cell-based, multiplexed-readout assay that uses B cell and peripheral blood mononuclear cells, a human vascular primary cell co-culture, with measurements taken at 24 hours after chemical dosing in a microplate: 96-well plate.BSK_BT_xIL2 is an assay component measured in the BSK_BT assay. It measures secreted IL-2 related to regulation of gene expression using LumineX xMAP technology.Data from the assay component BSK_BT_xIL2 was analyzed at the endpoint, BSK_BT_xIL2, in the positive analysis fitting direction relative to DMSO as the negative control and baseline of activity. Using a type of cytokine quantitation reporter, gain or loss-of-signal activity can be used to understand protein changes. […]
# as §1
# [8] = read-out: Basic fibroblast growth factor (bFGF), FGF2 (gene 2247); assay: BSK_MyoF_bFGF: BioMAP Diversity Plus: MyoF Assay for Basic fibroblast growth factor (bFGF) Biomarker Activity (AID 2284246); details: primary human lung fibroblasts
# Procedure, shortened: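 bFGF was measured by ELISA in primary human lung fibroblasts 24 h after chemical addition. Signal was analysed as positive-direction change relative to DMSO baseline.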
# [9] = read-out: Collagen IV, COL4A1 (gene 1282); assay: BSK_MyoF_CollagenIV: BioMAP Diversity Plus: MyoF Assay for Collagen IV Biomarker Activity (AID 2284247); details: primary human lung fibroblasts
# Procedure, shortened: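 Collagen IV quantified by ELISA in human lung fibroblast cultures 24 h after chemical treatment, with DMSO as baseline. Parallel SRB staining (0.1% SRB after TCA fixation, 560 nm) flags overt cytotoxicity.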
# [10] = read-out: Monokine induced gamma interferon (MIG), CXCL9 (gene 4283); assay: BSK_KF3CT_MIG: BioMAP Diversity Plus: KF3CT Assay for Monokine induced gamma interferon (MIG) Biomarker Activity (AID 2284248); details: primary human keratinocytes with fibroblasts
# Procedure, shortened: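 Parallel cultures were stained with SRB (560 nm) to check cytotoxicity. MIG was quantified by ELISA in a primary human skin keratinocyte/fibroblast co-culture 24 h post-dosing, with gain of signal fitted relative to DMSO.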
smiles,measurement,setting,value
[O-][Cl+]O,outcome,[1],inactive
same,outcome,[2],inactive
same,outcome,[3],inactive
CNC(=O)Oc1cccc2c1OC(C)(C)C2,outcome,[1],inactive
same,outcome,[2],inactive
same,outcome,[3],inactive
OCCOCCO,outcome,[1],inactive
same,outcome,[2],inactive
same,outcome,[3],inactive
CCNS(=O)(=O)C(F)(F)C(F)(F)C(F)(F)C(F)(F)C(F)(F)C(F)(F)C(F)(F)C(F)(F)F,AC50,[4],44.1 µM (active) and 45 µM (active)
same,AC50,[5],21.4 µM (active) and 37.4 µM (active)
same,AC50,[6],21.5 µM (active) and 30 µM (active)
same,outcome,[7],inactive
same,AC50,[8],46.5 µM (active) and 50.8 µM (active)
same,AC50,[9],54.7 µM (active) and 7.29 µM (active)
same,AC50,[10],46 µM (active)
same,outcome,[10],inactive
ClC1=C(Cl)C2(Cl)C3C(Cl)C=CC3C1(Cl)C2(Cl)Cl (configuration not stated),AC50,[1],90.2 µM (active)
same,AC50,[2],13.4 µM (active)
same,AC50,[3],11.5 µM (active)
COC(=O)Nc1nc2ccccc2[nH]1,AC50,[1],6.5 µM (active)
same,AC50,[2],9.91 µM (active)
same,outcome,[3],inactive
CC(C)COC(=O)c1ccccc1C(=O)OCC(C)C,outcome,[1],inactive
same,outcome,[2],inactive
same,AC50,[3],80.3 µM (active)
CCCCOC(=O)c1ccccc1C(=O)OCc1ccccc1,outcome,[1],inactive
same,AC50,[3],50.5 µM (active)
CC(C)(C)C(O)(CCc1ccc(Cl)cc1)Cn1cncn1 (configuration not stated),AC50,[1],9.92 µM (active)
same,outcome,[2],inactive
same,outcome,[3],inactive
CCC[CH2][Sn]([Cl])([CH2]CCC)[CH2]CCC,AC50,[1],4.18 µM (active)
same,AC50,[2],0.335 µM (active)
same,AC50,[3],0.0308 µM (active)
Nc1cc(Cl)cc(C(=O)O)c1Cl,outcome,[1],inactive
same,outcome,[2],inactive
same,outcome,[3],inactive
CN(C)[C@@H]1C(=O)C(C(N)=O)=C(O)[C@@]2(O)C(=O)C3=C(O)c4c(O)cccc4[C@@](C)(O)[C@H]3C[C@@H]12,outcome,[1],inactive
same,outcome,[2],inactive
COP(=S)(OC)SCN1C(=O)c2ccccc2C1=O,outcome,[1],inactive
same,outcome,[2],inactive
same,outcome,[3],inactive
